Results reported in PubChem BioAssay (NCI).
This is part of a sample that, as a whole, favours compounds with a hit. Of some 83,000 tested, about 20% had one in any assay.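 Results are percent growth after 48 hours of single-concentration exposure. 100 means growth as in untreated cells, lower positive values show inhibition; negative values down to -100 show cell death.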 Values without a mark were called inactive. The source made the active and inactive calls. How the source made its calls: active means growth percent below 10; inactive means the rest.

What follows are compounds tested on EKVX NSCLC (assay: NCI-60 one-dose screen, 48 h (100 = growth as untreated, 0 = no growth, -100 = all killed)). Conditions: 10 µM unless noted.

Q: With O=C1/C(=C\c2ccc[nH]2)c2ccccc2N1c1ccccc1 as the compound, how does the growth read?
A: 47.7%

Q: With CC[C@@H](C)[C@H](NC(=O)Cn1cc(CNC(=O)[C@@H](NC(=O)OCc2ccccc2)C(C)C)nn1)C(=O)O as the compound, how does the growth read?
A: 100%

Q: How did the growth turn out when CN1C(=O)N(C)C2C1NN=c1s/c(=C\c3ccc([N+](=O)[O-])cc3)c(=O)n12 (stereo not drawn) was run?
A: 87.5%

Q: For CNCCNc1nc2ccccc2c2c(=O)c3cccc(C)c3sc12, which growth is on record?
A: 46.4%

Q: With CCCCN1CCN(c2ccc3nc(-c4ccc5nc(-c6ccc(C(F)(F)F)cc6)[nH]c5c4)[nH]c3c2)CC1 as the compound, how does the growth read?
A: -72.4% (active)

Q: How did the growth turn out when CC[C@H](C)[C@@H](C(=O)OC)n1cc(CNC(=O)[C@@H](Cc2ccccc2)NC(=O)OCc2ccccc2)nn1 was run?
A: 92.6%

Q: Which growth does the source give for COc1ccc(C2=C(c3cccc(OC)c3)C(=O)c3ccc(C)nc3C2=O)cc1 here?
A: 75.3%

Q: With CC(C)C[C@H](C(=O)N[C@@H](C)C(N)=O)N1CC=CCN(O)S1(=O)=O as the compound, how does the growth read?
A: 176% [5 µM]

Q: Which growth does the source give for CN1C(=O)N(C)C2Nn3c(s/c(=C\c4ccc(Cl)cc4Cl)c3=O)=NC21 (stereo not drawn) here?
A: 65.1%

Q: For COc1ccc(/C=c2\sc3n(c2=O)NC2C(N=3)N(C)C(=O)N2C)cc1 (stereo not drawn), which growth is on record?
A: 98.4%

Q: Which growth does the source give for COC(=O)c1c2c(c(C)[n+]([O-])c1C)C(=O)C=C(NCc1ccccc1)C2=O here?
A: -54.9% (active)

Q: How did the growth turn out when N#C/C(=C\c1c(-c2ccccc2)[nH]c2ccccc12)S(=O)(=O)c1ccccc1 was run?
A: 61.7%

Q: CCN1C(=O)N(CC)C2C1NN=c1s/c(=C3\C(=O)N(CC(C)(C)C)c4ccccc43)c(=O)n12 (stereo not drawn) was tested. Which growth did it give?
A: 49.6%

Q: With CCCCCCCCCCCCCCn1cc(C2=C(c3coc4ccc(OC)cc34)C(=O)NC2=O)c2ccccc21 as the compound, how does the growth read?
A: 90.9%

Q: How did the growth turn out when O=c1c(-c2nc3ccccc3[nH]2)cc2ccccc2n1Cc1cn(Cc2ccccc2Cl)nn1 was run?
A: 74.8%

Q: COc1c(B(O)O)cccc1-c1nc2ccc3n[nH]c(F)c3c2c2c1CCCC2 was tested. Which growth did it give?
A: 93%

Q: Which growth does the source give for O=C(CSc1nc2ccccc2c(=O)n1-c1ccccc1)Nc1ccc(C(=O)/C=C/c2ccc(Cl)cc2)cc1 here?
A: 103%

Q: With Cc1cccc2c(=O)c3c(sc12)c(NCCN)nc1ccccc13 as the compound, how does the growth read?
A: -0.232% (active)

Q: How did the growth turn out when O=c1cc(-c2ccccc2)oc2cc(OCc3cn(Cc4ccc(F)cc4)nn3)cc(OCc3cn(Cc4ccc(F)cc4)nn3)c12 was run?
A: 57.2%

Q: For COc1cc(/C=C2\Oc3cc(OCCCN4CCCC4)ccc3C2=O)cc(OC)c1, which growth is on record?
A: 77.1%

Q: How did the growth turn out when Nc1no[n+]([O-])c1-c1nnc2c(n1)-c1ccccc1C2=O was run?
A: 63.8%

Q: With Cc1nc2ccccc2c(/C=C/c2ccccc2)c1C(=O)/C=C/c1ccc(Cl)cc1 as the compound, how does the growth read?
A: 39.9%

Q: Which growth does the source give for O=C(CN1C=NC2C(N3CCOCC3)=NC=NC21)c1ccc(Br)cc1 (stereo not drawn) here?
A: 97.6%

Q: COc1ccc(/C=C/C(=O)c2c(C)nc3ccccc3c2/C=C/c2ccccc2)cc1O was tested. Which growth did it give?
A: 90.3%

Q: For NC(CCc1nc2ccccc2c(=O)[nH]1)C(=O)O (stereo not drawn), which growth is on record?
A: 99.7%

Q: For CN1CCN(Cc2ccc(NC(=O)c3[nH]ncc3Nc3cc(OC4CCCC4)ncn3)cc2)CC1, which growth is on record?
A: 60.1%

Q: For COc1ccc(C2=Nn3c(NN)nnc3SC2)cc1, which growth is on record?
A: 118%

Q: With COc1cc2nc(-c3cnc(N(C)C)nc3)nc(NC3CCN(Cc4ccccc4)CC3)c2cc1OC as the compound, how does the growth read?
A: -71.2% (active)

Q: Which growth does the source give for CCN1C(=O)N(c2ccccc2)C2NN=c3s/c(=C4\C(=O)N(C(C)C)c5ccccc54)c(=O)n3C21 (stereo not drawn) here?
A: 55.9%

Q: How did the growth turn out when CC(C)c1ccc(S(=O)(=O)NC(=O)NC2CCCC2)cc1 was run?
A: 98.1%

Q: COc1cc2nc(NC3CCC3)nc(NC3CCN(C(C)C)CC3)c2cc1OC was tested. Which growth did it give?
A: 83.5%

Q: For COc1ccc(C2C3=C(COC3=O)N(CCO)c3cc4c(cc32)OCCO4)cc1 (stereo not drawn), which growth is on record?
A: 121%

Q: How did the growth turn out when NC(=O)CSc1nc(-c2ccc(F)cc2)cc(-c2ccco2)n1 was run?
A: 95.8%

Q: With Cc1ccc2nc(NC(=O)CSC(=S)N3CCN(c4ccccc4)CC3)sc2c1 as the compound, how does the growth read?
A: 109%

Q: For O=C1N=c2ccccc2=C1c1sc(=Nc2ccccc2)n(Nc2ccccc2)c1O, which growth is on record?
A: 94.2%

Q: CN1C(=O)N(C)C2(c3ccccc3)n3c(s/c(=C\c4ccccc4)c3=O)=NNC12c1ccccc1 (stereo not drawn) was tested. Which growth did it give?
A: 76.1%

Q: Cn1c(/C=C(\C#N)c2ccccc2)nc2c(N3CCOCC3)nc(Cl)nc21 was tested. Which growth did it give?
A: -72.4% (active)

Q: O=C(CN1C=NC2C(N3CCOCC3)=NC=NC21)c1cccc2ccccc12 (stereo not drawn) was tested. Which growth did it give?
A: 86.5%

Q: O=c1c2cccc(F)c2sc2c(N3CCNCC3)nc3ccccc3c12 was tested. Which growth did it give?
A: 48.2%

What follows are compounds tested on SN12C renal in the same assay as above. Conditions: 10 µM unless noted.

Q: Which growth does the source give for O=C1/C(=C\c2ccc[nH]2)c2ccccc2N1c1ccccc1 here?
A: 89.1%

Q: CC[C@@H](C)[C@H](NC(=O)Cn1cc(CNC(=O)[C@@H](NC(=O)OCc2ccccc2)C(C)C)nn1)C(=O)O was tested. Which growth did it give?
A: 97.1%

Q: For CN1C(=O)N(C)C2C1NN=c1s/c(=C\c3ccc([N+](=O)[O-])cc3)c(=O)n12 (stereo not drawn), which growth is on record?
A: 88.7%

Q: Which growth does the source give for CNCCNc1nc2ccccc2c2c(=O)c3cccc(C)c3sc12 here?
A: 32.5%

Q: How did the growth turn out when CCCCN1CCN(c2ccc3nc(-c4ccc5nc(-c6ccc(C(F)(F)F)cc6)[nH]c5c4)[nH]c3c2)CC1 was run?
A: -80.9% (active)

Q: CC[C@H](C)[C@@H](C(=O)OC)n1cc(CNC(=O)[C@@H](Cc2ccccc2)NC(=O)OCc2ccccc2)nn1 was tested. Which growth did it give?
A: 94.6%

Q: For COc1ccc(C2=C(c3cccc(OC)c3)C(=O)c3ccc(C)nc3C2=O)cc1, which growth is on record?
A: 40.6%

Q: Which growth does the source give for CC(C)C[C@H](C(=O)N[C@@H](C)C(N)=O)N1CC=CCN(O)S1(=O)=O here?
A: 106% [5 µM]

Q: For CN1C(=O)N(C)C2Nn3c(s/c(=C\c4ccc(Cl)cc4Cl)c3=O)=NC21 (stereo not drawn), which growth is on record?
A: 75.6%

Q: Which growth does the source give for COc1ccc(/C=c2\sc3n(c2=O)NC2C(N=3)N(C)C(=O)N2C)cc1 (stereo not drawn) here?
A: 101%

Q: For COC(=O)c1c2c(c(C)[n+]([O-])c1C)C(=O)C=C(NCc1ccccc1)C2=O, which growth is on record?
A: -89.1% (active)

Q: With N#C/C(=C\c1c(-c2ccccc2)[nH]c2ccccc12)S(=O)(=O)c1ccccc1 as the compound, how does the growth read?
A: 54%

Q: CCN1C(=O)N(CC)C2C1NN=c1s/c(=C3\C(=O)N(CC(C)(C)C)c4ccccc43)c(=O)n12 (stereo not drawn) was tested. Which growth did it give?
A: 32.6%

Q: CCCCCCCCCCCCCCn1cc(C2=C(c3coc4ccc(OC)cc34)C(=O)NC2=O)c2ccccc21 was tested. Which growth did it give?
A: 100%

Q: For O=c1c(-c2nc3ccccc3[nH]2)cc2ccccc2n1Cc1cn(Cc2ccccc2Cl)nn1, which growth is on record?
A: 12%

Q: With COc1c(B(O)O)cccc1-c1nc2ccc3n[nH]c(F)c3c2c2c1CCCC2 as the compound, how does the growth read?
A: 62.6%

Q: O=C(CSc1nc2ccccc2c(=O)n1-c1ccccc1)Nc1ccc(C(=O)/C=C/c2ccc(Cl)cc2)cc1 was tested. Which growth did it give?
A: 101%

Q: How did the growth turn out when Cc1cccc2c(=O)c3c(sc12)c(NCCN)nc1ccccc13 was run?
A: -75.8% (active)

Q: With O=c1cc(-c2ccccc2)oc2cc(OCc3cn(Cc4ccc(F)cc4)nn3)cc(OCc3cn(Cc4ccc(F)cc4)nn3)c12 as the compound, how does the growth read?
A: 38.7%

Q: COc1cc(/C=C2\Oc3cc(OCCCN4CCCC4)ccc3C2=O)cc(OC)c1 was tested. Which growth did it give?
A: 78.8%

Q: Which growth does the source give for Nc1no[n+]([O-])c1-c1nnc2c(n1)-c1ccccc1C2=O here?
A: 15.6%

Q: For Cc1nc2ccccc2c(/C=C/c2ccccc2)c1C(=O)/C=C/c1ccc(Cl)cc1, which growth is on record?
A: 19.7%

Q: For O=C(CN1C=NC2C(N3CCOCC3)=NC=NC21)c1ccc(Br)cc1 (stereo not drawn), which growth is on record?
A: 98.3%

Q: How did the growth turn out when COc1ccc(/C=C/C(=O)c2c(C)nc3ccccc3c2/C=C/c2ccccc2)cc1O was run?
A: 62.2%

Q: Which growth does the source give for NC(CCc1nc2ccccc2c(=O)[nH]1)C(=O)O (stereo not drawn) here?
A: 96.6%

Q: How did the growth turn out when CN1CCN(Cc2ccc(NC(=O)c3[nH]ncc3Nc3cc(OC4CCCC4)ncn3)cc2)CC1 was run?
A: 24.9%

Q: For COc1ccc(C2=Nn3c(NN)nnc3SC2)cc1, which growth is on record?
A: 101%

Q: Which growth does the source give for COc1cc2nc(-c3cnc(N(C)C)nc3)nc(NC3CCN(Cc4ccccc4)CC3)c2cc1OC here?
A: -87.2% (active)

Q: How did the growth turn out when CCN1C(=O)N(c2ccccc2)C2NN=c3s/c(=C4\C(=O)N(C(C)C)c5ccccc54)c(=O)n3C21 (stereo not drawn) was run?
A: 38.7%

Q: CC(C)c1ccc(S(=O)(=O)NC(=O)NC2CCCC2)cc1 was tested. Which growth did it give?
A: 97.1%

Q: With COc1cc2nc(NC3CCC3)nc(NC3CCN(C(C)C)CC3)c2cc1OC as the compound, how does the growth read?
A: 92.2%

Q: Which growth does the source give for COc1ccc(C2C3=C(COC3=O)N(CCO)c3cc4c(cc32)OCCO4)cc1 (stereo not drawn) here?
A: 95.4%

Q: NC(=O)CSc1nc(-c2ccc(F)cc2)cc(-c2ccco2)n1 was tested. Which growth did it give?
A: 101%

Q: For Cc1ccc2nc(NC(=O)CSC(=S)N3CCN(c4ccccc4)CC3)sc2c1, which growth is on record?
A: 99%

Q: For O=C1N=c2ccccc2=C1c1sc(=Nc2ccccc2)n(Nc2ccccc2)c1O, which growth is on record?
A: 106%

Q: CN1C(=O)N(C)C2(c3ccccc3)n3c(s/c(=C\c4ccccc4)c3=O)=NNC12c1ccccc1 (stereo not drawn) was tested. Which growth did it give?
A: 91.3%

Q: For Cn1c(/C=C(\C#N)c2ccccc2)nc2c(N3CCOCC3)nc(Cl)nc21, which growth is on record?
A: -58.6% (active)

Q: O=C(CN1C=NC2C(N3CCOCC3)=NC=NC21)c1cccc2ccccc12 (stereo not drawn) was tested. Which growth did it give?
A: 95.5%

Q: O=c1c2cccc(F)c2sc2c(N3CCNCC3)nc3ccccc3c12 was tested. Which growth did it give?
A: 46.5%
